The record followed here is PubChem BioAssay.

The structures appear in SMILES notation. Calls of active or inactive are those of the source.

For experiment [1], the system named is Plasmodium falciparum Sir2 (PF13_0152, Sir2A). As to the kind of experiment: Plasmodium falciparum Sir2A binding compounds – biochemical, small-molecule microarray, 635 nm fluorescence, primary screen (AID 1098).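 Further: score merges spot fluorescence intensity with its signal-to-noise ratio.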 The note with it: fluorescence 635 nm, higher = more signal.
The nature of experiment [2]: probe aDKK1 binding to arrayed compounds – biochemical, biotinylated probe, 635/667 nm fluorescence, primary screen (AID 1099).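 Further: score merges 667nm spot fluorescence with signal to noise across triplicate slides; reference of the scale not given here.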 The note with it: small-molecule microarray, higher = more signal.
The nature of experiment [3]: probe aCHRDL2 binding to arrayed compounds – biochemical, biotinylated probe, 635/667 nm fluorescence, primary screen (AID 1100). The note with it: small-molecule microarray, higher = more signal.
Experiment [4] in a line: change in splice reporter luminescence, either direction, cell-based, HEK293, spliceosome inhibition project, primary screen (AID 1101).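 Further: HEK293 cells carrying a splicing-competent luciferase reporter gene; test concentration not given here.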 The settings on record: HEK293 splicing luciferase reporter, 24 h, higher = more signal, called active from +8 up or from −8 down. A general note: In a reporter assay the amount or activity of a reporter protein is the signal.
For experiment [5], the target named is Fibroblast growth factor 10 (Homo sapiens) (UniProt O15520). As to the kind of experiment: compounds binding fibroblast growth factor 10 – biochemical, small-molecule microarray, 635 nm fluorescence, primary screen (AID 1102). The settings on record: FGF10 binding, fluorescence 635 nm, higher = more signal.
The subject of experiment [6] is glycogen synthase kinase-3 (GSK3A per assay name; protocol says GSK3B). As to the kind of experiment: compounds binding glycogen synthase kinase-3 – biochemical, small-molecule microarray, 635 nm fluorescence, GSK3A, primary screen (AID 1103). Further: the record names both GSK3A and GSK3B. The settings on record: fluorescence 635 nm, higher = more signal.
The target of experiment [7] is Epidermal growth factor receptor (Homo sapiens) (UniProt P00533). Kind of experiment: compounds binding epidermal growth factor receptor – biochemical, small-molecule microarray, 635 nm fluorescence, primary screen (AID 1104).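 Further: score merges 667 nm emission intensity with spot signal to noise over triplicate slides.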 The settings on record: EGFR binding, higher = more signal.
Experiment [8] concerns the target Follistatin-related protein 3 (Homo sapiens) (UniProt O95633). As to the kind of experiment: compounds binding follistatin-related protein 3 – biochemical, small-molecule microarray, 635 nm fluorescence, primary screen (AID 1105).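 Further: score merges emission near 667 nm and signal to noise per printed spot across three slides.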 The settings on record: FSTL3 binding, higher = more signal.
In experiment [9] the target is Dickkopf-related protein 1 (Homo sapiens) (UniProt O94907). Kind of experiment: small molecules binding DKK1 protein – biochemical, small-molecule microarray, 635 nm fluorescence scan, primary screen (AID 1106).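 Further: score merges emission near 667 nm with signal to noise over three replicate slides.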 The settings on record: higher = more signal.
Experiment [10] concerns Inhibin beta A chain (activin A). Kind of experiment: small molecules binding activin A – biochemical, small-molecule microarray, 635 nm fluorescence scan, primary screen (AID 1107).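 Further: mouse activin A protein probed at 4.33 µg/mL on printed slides; score merges bound-protein fluorescence near 667 nm with spot signal-to-noise.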 The settings on record: INHBA, higher = more signal.

Follistatin-related protein 3 (Homo sapiens), sequence (O95633 whole entry, looked up): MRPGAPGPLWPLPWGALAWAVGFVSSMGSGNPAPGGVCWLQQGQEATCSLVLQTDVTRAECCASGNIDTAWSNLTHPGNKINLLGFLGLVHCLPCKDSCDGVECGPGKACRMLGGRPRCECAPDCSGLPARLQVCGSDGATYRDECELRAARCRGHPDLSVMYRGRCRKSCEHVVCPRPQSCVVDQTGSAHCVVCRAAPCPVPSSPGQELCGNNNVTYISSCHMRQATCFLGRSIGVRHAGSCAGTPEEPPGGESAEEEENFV
Dickkopf-related protein 1 (Homo sapiens), sequence (O94907 whole entry, looked up): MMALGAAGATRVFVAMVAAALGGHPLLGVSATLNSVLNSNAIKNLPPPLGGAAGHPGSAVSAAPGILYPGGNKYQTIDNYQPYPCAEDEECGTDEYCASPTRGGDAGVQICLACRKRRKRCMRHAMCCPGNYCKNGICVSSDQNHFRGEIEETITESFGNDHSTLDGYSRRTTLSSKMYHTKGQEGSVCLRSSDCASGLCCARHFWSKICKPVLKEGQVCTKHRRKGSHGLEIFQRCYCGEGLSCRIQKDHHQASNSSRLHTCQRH
Fibroblast growth factor 10 (Homo sapiens), sequence (O15520 whole entry, looked up): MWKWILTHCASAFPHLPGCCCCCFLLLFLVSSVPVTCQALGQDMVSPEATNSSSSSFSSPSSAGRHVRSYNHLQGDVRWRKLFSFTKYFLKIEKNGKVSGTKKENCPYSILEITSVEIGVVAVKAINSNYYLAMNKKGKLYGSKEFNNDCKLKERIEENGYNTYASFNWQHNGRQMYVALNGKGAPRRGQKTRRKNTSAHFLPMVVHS
Epidermal growth factor receptor (Homo sapiens), sequence (P00533 whole entry, looked up): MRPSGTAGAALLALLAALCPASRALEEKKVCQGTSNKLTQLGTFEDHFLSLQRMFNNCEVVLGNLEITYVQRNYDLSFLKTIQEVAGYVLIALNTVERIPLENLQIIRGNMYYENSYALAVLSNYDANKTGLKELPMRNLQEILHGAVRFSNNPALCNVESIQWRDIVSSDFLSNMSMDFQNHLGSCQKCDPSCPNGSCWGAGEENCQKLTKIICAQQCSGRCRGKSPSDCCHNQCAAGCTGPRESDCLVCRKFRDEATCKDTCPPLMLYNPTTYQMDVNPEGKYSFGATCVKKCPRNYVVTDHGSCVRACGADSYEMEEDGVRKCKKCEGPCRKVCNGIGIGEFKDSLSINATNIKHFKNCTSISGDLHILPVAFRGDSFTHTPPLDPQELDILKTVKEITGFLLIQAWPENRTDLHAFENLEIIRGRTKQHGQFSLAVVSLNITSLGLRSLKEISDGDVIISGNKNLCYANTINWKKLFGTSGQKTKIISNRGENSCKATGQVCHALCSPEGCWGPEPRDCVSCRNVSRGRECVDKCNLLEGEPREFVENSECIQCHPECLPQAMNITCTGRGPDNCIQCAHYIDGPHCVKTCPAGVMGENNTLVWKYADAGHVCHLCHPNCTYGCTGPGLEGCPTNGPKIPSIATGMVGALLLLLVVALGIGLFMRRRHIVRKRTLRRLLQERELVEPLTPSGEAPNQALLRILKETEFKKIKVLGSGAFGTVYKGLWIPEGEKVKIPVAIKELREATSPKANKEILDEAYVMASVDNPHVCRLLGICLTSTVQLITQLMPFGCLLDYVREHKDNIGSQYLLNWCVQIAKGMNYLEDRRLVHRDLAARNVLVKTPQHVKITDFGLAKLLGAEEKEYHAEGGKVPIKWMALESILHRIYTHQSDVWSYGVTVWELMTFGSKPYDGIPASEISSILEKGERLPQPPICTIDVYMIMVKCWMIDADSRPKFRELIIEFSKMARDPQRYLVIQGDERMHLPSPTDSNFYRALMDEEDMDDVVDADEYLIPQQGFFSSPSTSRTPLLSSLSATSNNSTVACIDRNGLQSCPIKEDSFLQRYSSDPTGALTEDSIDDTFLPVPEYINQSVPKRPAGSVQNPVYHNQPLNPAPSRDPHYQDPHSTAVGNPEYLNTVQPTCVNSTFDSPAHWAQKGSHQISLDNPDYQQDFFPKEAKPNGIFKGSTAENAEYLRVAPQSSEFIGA

With `CN(C)CCCCNC(=O)[C@H]1C[C@H]2C(=O)N[C@@H](Cc3ccccc3)C(=O)N2[C@H]1c1cccc(OCCO)c1`, the composite z-score is 1.2 in experiment [1]; -0.336 in experiment [2]; 0.336 in experiment [3]; -0.407 in experiment [5]; -1.51 in [6]; 0.0459 in experiment [7]. In addition, the composite z-score is 0.198 in [8], 0.574 in experiment [9] and -0.272 in [10]. Besides, in experiment [4], the z-score was -1.9 (inactive).
For the compound `CCOC(=O)C1=CCC(c2cc3ccccc3[nH]2)N(S(=O)(=O)c2ccccc2[N+](=O)[O-])C1` (stereo not given), the composite z-score in [1] is 0.984; in [2] it was 0.225; in experiment [3], -0.006; in experiment [5], 0.696; in experiment [6], 0.565; in [7], -0.106. The composite z-score in experiment [8] was 0.319; in experiment [9] it was -0.117; in experiment [10] it was 0.722. Moreover, in experiment [4], the z-score was -0.365 (inactive).
Consider `C=CC[C@]1(C(=O)NCc2ccccc2)COC(c2ccc(OCCCO)cc2)=N1`, for which the composite z-score in experiment [1] is 1.49; in experiment [2], 1.43; in experiment [3], 1.6; in experiment [5], -0.215; in [6] it was -0.9; in experiment [7], -1.47. The composite z-score in [8] is 0.101; in experiment [9], -0.301; in [10], 0.792. For the same compound, the z-score in [4] is 0.589 (inactive).
As to `CC(C)C(=C=CC[C@@H](O)c1ccccc1OCCO)C[C@@H](O)c1cc(Cl)cc(Cl)c1O`, the composite z-score in experiment [1] was 0.665; in [2] it was -0.102; in experiment [3], -0.555; in experiment [5], 1.46; in experiment [6] it was 1.13; in experiment [7] it was 0.472. Further, the composite z-score is 1.16 in [8], 0.741 in experiment [9] and 0.169 in [10]. The z-score in [4] was -1.59 (inactive).
`CCCCC(O)C1C=CC2C(=O)NC(=O)C2N1Nc1ccc(Cl)cc1Cl` (stereo not given): the composite z-score is 0.976 in experiment [1]; 0.635 in experiment [2]; 1.03 in [3]; 0.228 in [5]; -0.104 in experiment [6]; -0.429 in [7]. For the same compound, the composite z-score in experiment [8] was -0.125; in experiment [9], -0.8; in experiment [10], 0.979. In experiment [4], the z-score was -0.167 (inactive).
`CC(C)CNC(=O)[C@@H]1c2ccccc2C(=O)N(C(C)C)[C@H]1c1ccc(CO)cc1`: the composite z-score in experiment [1] was 1.36; in [2] it was 0.0026; in experiment [3] it was 0.763; in experiment [5], -0.787; in [6], -0.221; in experiment [7], -0.5. The composite z-score in [8] was -0.573; in [9], -0.382; in experiment [10], 0.849. In experiment [4], the z-score is -1.26 (inactive).
With `COCCCNC(=O)[C@@]1(Sc2ccc(C)cc2)CC(=O)N(C2CCCCC2)[C@@H]1c1ccc(CO)cc1I`, the composite z-score was 1.06 in experiment [1]; 0.79 in [2]; 0.629 in [3]; 1.01 in experiment [5]; 1.28 in [6]; 0.549 in experiment [7]. For the same compound, the composite z-score in experiment [8] is 1.38; in [9], 0.216; in experiment [10], -0.148. For the same compound, the z-score in experiment [4] was -0.924 (inactive).
Consider `COC(=O)[C@@]1(Cc2ccc(F)cc2)[C@H]2c3cc(C(=O)N(C)C)n(CCO)c3C[C@H]2CN1C(=O)c1ccccc1`, for which the composite z-score in experiment [1] is 1.56; in [2], 0.453; in experiment [3], 0.361; in experiment [5], 0.721; in experiment [6], -0.532; in experiment [7] it was -0.537. Also, the composite z-score in experiment [8] was -0.918; in experiment [9], -0.764; in experiment [10] it was 0.495. For the same compound, the z-score in experiment [4] is -0.773 (inactive).
For the compound `C=C(COC)C(=O)CC[C@@H](OC(C)=O)c1ccc(OCCO)cc1`, the composite z-score in [1] is 1.09; in [2] it was 0.237; in experiment [3] it was 0.523; in [5], 0.977; in experiment [6], 0.186; in experiment [7], -0.484. The composite z-score in [8] is 0.278; in experiment [9] it was -0.0393; in experiment [10], 1.42. Also, in [4], the z-score was 2 (inactive).
In the case of `CC(C)C[C@H]1NC(=O)[C@H](Cc2ccccc2)NC(=O)[C@@]23C(=O)N[C@@H](Cc4ccccc4)C2[C@H](C)[C@@]2(C)O[C@H]2C3/C=C/C/C=C\CNC1=O` (stereo not given in full), the composite z-score in [1] was 1.19; in experiment [2] it was 0.0099; in experiment [3], -0.4; in experiment [5] it was 0.916; in experiment [6] it was 0.979; in experiment [7] it was 0.121. Also, the composite z-score in [8] amounted to 0.676; in experiment [9], 0.726; in experiment [10] it was 1.12. The z-score in experiment [4] was -0.514 (inactive).
In the case of `CN(C)CCCNC(=O)[C@@H]1c2ccccc2C(=O)N(C2Cc3ccccc3C2)[C@H]1c1ccc(CO)cc1`, the composite z-score is 1.78 in experiment [1]; 0.227 in experiment [2]; 0.559 in experiment [3]; -0.514 in experiment [5]; 1.27 in experiment [6]; -0.741 in experiment [7]. Moreover, the composite z-score in [8] is -0.12; in [9] it was -0.273; in [10], 0.923. In [4], the z-score was -0.196 (inactive).
Turning to `NC(=O)NCC#Cc1ccc2c(c1)[C@]1(C(=O)N2)[C@H](C(=O)Nc2nc3ccccc3s2)[C@H]2C(=O)O[C@H](c3ccccc3)[C@H](c3ccccc3)N2[C@@H]1c1ccc(OCCO)cc1`, the composite z-score in experiment [1] is -0.478; in experiment [2] it was 0.738; in [3], 1.13; in [5], 0.253; in experiment [6], -0.95; in experiment [7], 0.0294. In addition, the composite z-score in [8] is 0.559; in [9], -0.52; in experiment [10], 0.765. The z-score in [4] was 1.37 (inactive).
Consider `COCCCN1C(=O)[C@@]2(Cc3ccccc31)c1ccccc1C(=O)N(Cc1ccccc1OC)[C@H]2c1ccc(CO)cc1`, for which the composite z-score in experiment [1] was -0.909; in experiment [2], 0.612; in experiment [3] it was 0.9; in [5] it was -0.426; in [6], -0.428; in [7], -0.352. Also, the composite z-score is 0.154 in experiment [8], 0.514 in [9] and 0.157 in experiment [10]. In experiment [4], the z-score is 0.307 (inactive).
As for `O=C1OCCC=C[C@H]2OC34C=CCN(CCN5CCOCC5)C(=O)[C@H]3N(CCCO)C(=O)[C@@H]4C12` (stereo not given in full), the composite z-score in [1] is 1.41; in [2] it was -0.242; in experiment [3] it was 0.119; in experiment [5] it was -0.272; in experiment [6] it was -0.869; in experiment [7], -0.938. The composite z-score in experiment [8] was -0.549; in [9], -0.0385; in experiment [10], 0.564. Moreover, the z-score in [4] is -1.12 (inactive).
Regarding `COCCOC(=O)N1C(=O)[C@@]2(c3ccccc31)[C@H](C(=O)N1CCCCCCC1)[C@H]1C(=O)O[C@H](c3ccccc3)[C@H](c3ccccc3)N1[C@@H]2c1ccc(O)cc1`, the composite z-score was 1.86 in experiment [1]; 2.77 in experiment [2]; 1.76 in [3]; 1.38 in experiment [5]; 1.35 in experiment [6]; 1.32 in [7]. The composite z-score came out at 1.68 in experiment [8], 1.93 in experiment [9] and 1.92 in experiment [10]. In addition, in experiment [4], the z-score was -0.216 (inactive).
Turning to `O=c1cccc(-c2ccccc2C(F)(F)F)o1`, the composite z-score in experiment [1] was -0.722; in experiment [2], 1.15; in experiment [3], 0.567; in experiment [5], -0.382; in [6] it was -0.363; in [7], -0.955. In addition, the composite z-score in experiment [8] is -0.722; in [9], -0.469; in experiment [10] it was 1.11. In experiment [4], the z-score was 0.756 (inactive).
With `CC(C)C(=C=CC[C@@H](O)c1cccc(OCCO)c1)CCO`, the composite z-score in experiment [1] was 0.725; in [2], 0.0614; in experiment [3], 0.111; in [5], 1.51; in [6], -0.615; in experiment [7], -0.554. The composite z-score was found to be 0.457 in [8], 0.137 in experiment [9] and 0.677 in experiment [10]. For the same compound, the z-score in [4] is -0.87 (inactive).
